# Assay outcomes as filed in PubChem.
# Sa growth 42C: blocks Staphylococcus aureus growth; S. aureus RN4220 growth, OD600, 20 h, 42 °C; stronger effect = lower value; relative growth, % (test concentration not listed); 170,000 compounds, 0.53% hits; AID 720641;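 active = relative growth at most 50% at the other temperature and 20+ points below 30 °C, or under 10% at both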
# Sa helicase inh: S. aureus DNA helicase inhibition; 120,000 compounds, 0.05% hits; AID 485395; inhibition, % (test concentration not listed); purified S. aureus helicase, fluorescence unwinding assay; in the data active = inhibition above about 25%, passing the limit was not always enough;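 note: 0% = mean of negative control wells and 100% = mean of positive control wells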
# * marks the source's active call; other numbers are inactive results; nt = no result shown; ! = repeats disagree. In the library only some 0.52% were active in any assay of this set; here they are far more common.
SMILES,Sa growth 42C,Sa helicase inh
CCCCCCCCCCCCC[N+](C)(C)Cc1ccccc1,-0.8*,nt
CCOC(=O)c1c(C)n(-c2ccc(OC)cc2)c2ccc(OC(=O)COc3ccccc3)cc12,93,nt
N#C/C(=C\c1ccc(-c2cc(C(F)(F)F)ccc2Cl)o1)C(=O)O,96,-5
CCCCN(CC)C(=O)c1cc2cc3cc(OC)ccc3nc2s1,57,-8
O=c1[nH]cc(F)c(=O)[nH]1,-0.5*,nt
Cc1oc2c(c1C(=O)NCCCn1ccnc1)C(=O)c1ccccc1C2=O,-0.8*,34
CC(C)(C)C1CCc2nc(NC(=O)c3cccc(Cl)c3)sc2C1 (configuration not stated),13*,nt
COC(=O)c1ccc(COC(=O)c2cc(-c3ccco3)nc3ccccc23)cc1,71,8
Oc1ccccc1C=Nc1cccc(N=Cc2ccccc2O)c1,109,1
O=S(=O)(c1ccc(S(=O)(=O)N(Cc2ccccc2)Cc2ccco2)cc1)N1CCCCCC1,106,1
O=C(CCn1ccnc1)OCc1ccccc1,106,17
O=C(COc1ccccc1)Nc1c(C(=O)c2ccccc2)oc2ccccc12,64,-7
CC1(C)OC(=O)C(=CNCCO)C(=O)O1,92,26
CCOC(=O)c1cc(-c2ccc(F)cc2)n(CCC(=O)Nc2ccccc2OC)c1C,96,nt
O=C(Nc1ncnc2sccc12)c1cccs1,60,4
C=C(C)C1Cc2cc3ccc(=O)oc3cc2O1 (configuration not stated),103,1
CCn1c(SCC(=O)c2ccccc2)nnc1-c1ccco1,96,6
Nc1ccccc1NCCc1ccccc1,9.1*,-75
O=CNCc1ccccc1OC(F)F,86,-8
CC(C)(C)N1COc2ccc3c4c(oc3c2C1)C(=O)c1ccccc1C4=O,50,4
CCc1c(C)sc(NC(=O)c2cc(CC(C)C)on2)c1C#N,86,0
O=C1c2ccccc2C(=O)c2c1oc1c3c(ccc21)OCN(C1CCCC1)C3,97,32
Cc1nc2c(C(=O)NCCc3ccccc3)c[nH]n2c(=O)c1Cc1ccccc1F,0.7*,nt
O=C(O)Nc1cc(Cl)cc(Cl)c1,-0.4*,4
COc1cc(C2C(C(=O)Nc3ccccc3C)=C(C)Nc3nc(SCc4cc(C)ccc4C)nn32)ccc1O (configuration not stated),118,nt
SMILES,Sa growth 42C,Sa helicase inh
CO/N=C(/C(=O)NC1C(=O)N2C(C(=O)O)=C(COC(N)=O)CSC12)c1ccco1 (configuration not stated),-1.0*,nt
COc1ccc(-c2cc(C(F)(F)F)nc(NCc3ccccc3)n2)cc1,98,nt
O=C1C=C(c2ccccc2)C(=O)c2ccccc21,3.8*,nt
CCOC(=O)Nc1cc(C(C)(C)C)on1,108,10
CC(C)(C)C(=O)Nc1ccn([C@H]2C[C@H](O)[C@@H](COC(=O)C(C)(C)C)O2)c(=O)n1,106,nt
C=CCNc1ccc(C(=O)O)cc1,98,6
O=C(O)CCn1c(-c2ccccc2)cc2c1CCCC2=O,nt,7
CC1CCN(c2oc(-c3ccc(COc4ccc(Cl)cc4)o3)nc2C#N)CC1,92,nt
Cc1noc(Cn2c(=O)c3cc4c(cc3n(CC(=O)Nc3ccccc3Br)c2=O)OCO4)n1,118,nt
CSc1nc2ccccc2n1CC(=O)N(C)C1CCCCC1,76,15
CC1CCCCN1c1ncccc1C(=O)NC1CCCC1 (configuration not stated),78,2
CO/N=C(/C(=O)N[C@@H]1C(=O)N2C(C(=O)O)=C(COC(C)=O)CS[C@H]12)c1csc(N)n1,1.1*,nt
COc1cccc2c1cc1c(=O)n(CC(=O)NCCc3ccc(S(N)(=O)=O)cc3)nc(C)n12,103,18
Cc1occc1C(=O)N=Nc1cc(C(C)(C)C)c(O)c(C(C)(C)C)c1,1.4*,7
CC(C)CN(CC(C)C)Cn1nc(-c2ccc3c(c2)OCO3)oc1=S,70,-11
C=CCN1C(=O)/C(=C2\SC(N3CCCCC3)=NC2=O)c2ccccc21,96,18
N#C/C(=C\c1ccc(F)cc1)c1c[nH]c2ccccc12,42*,nt
Cc1ccc(S(C)(=O)=O)s1,125,-3
Cc1cc(C)n(-c2ccccc2)n1,108,11
CCn1c(SCc2ccccc2)nnc1-c1nonc1NC(C)=O,101,nt
CC(C)(C)c1cc(C(=O)OCCN2CCCCC2)cc(C(C)(C)C)c1,22*,-4
CCOc1ccc(Nc2nc(O)c(N=Nc3ccc(C(=O)O)cc3)s2)cc1,88,-7
CN1/C(=C\C(=O)CN2C(=O)NC3(CCc4ccccc43)C2=O)C(C)(C)c2ccccc21 (configuration not stated),-0.9*,-19
CC(Oc1ccccc1)C(=O)N1CCN(c2ccc(N3CCCCC3)nn2)CC1 (configuration not stated),85,1
CCN1CCN(C(=O)N[C@@H](C(=O)N[C@@H]2C(=O)N3[C@@H]2SC(C)(C)[C@@H]3C(=O)O)c2ccccc2)C(=O)C1=O,-0.5*,nt
SMILES,Sa growth 42C,Sa helicase inh
CC(C)(C)c1ccc(Cn2c(=N)n(CC(=O)c3ccco3)c3ccccc32)cc1,-0.6*,-42
Cc1ccc(-n2nc3cc(C)c(NC(=O)c4ccc(-c5ccccc5)o4)cc3n2)cc1,99,nt
C[n+]1ccc(/C=C/c2ccc(N3CCCC3)o2)cc1,98,57*
O=C(CSc1nnc(-c2cccc(F)c2)c(-c2cccc(F)c2)n1)NC1CCCCC1,106,nt
N#CSc1cnc(NC2CCCCC2)s1,5.0*,-2
CCc1ccc(-c2nc(CN3CCC(C(=O)NCCc4ccc(Cl)cc4)CC3)c(C)o2)cc1,103,nt
CC(C)c1nnc(NC(=O)c2nc(S(=O)(=O)Cc3ccccc3)ncc2Cl)s1,7.3*,nt
COC(=O)COc1ccc2c(=O)c(Oc3ccc(OC)cc3)coc2c1,98,13
CC1(C)S[C@@H]2[C@H](NC(=O)[C@H](N)c3ccccc3)C(=O)N2[C@H]1C(=O)O,-0.9*!,nt
Cn1c(C2CC(=O)N(c3cccc4ccccc34)C2)nc2ccccc21 (configuration not stated),0.4*,6
CCN(CC)C(=O)c1sc(NC(=S)N(C)Cc2cn(CC)nc2C)c(C(=O)OC)c1C,0.8*,4
CC1(C)CC(=O)C2=C(C1)N(CCN1CCOCC1)C1=C(C(=O)CC(C)(C)C1)C2c1cccc(Cl)c1,99,3
COc1ccc2c(-c3cccnc3)cc(=O)[nH]c2c1,90,-4
C[C@H]1[C@H](NC(=O)/C(=N\OC(C)(C)C(=O)O)c2csc(N)n2)C(=O)N1S(=O)(=O)O,90,nt
CCn1cc(C(=O)O)c(=O)c2cc(F)c(N3CCN(C(=O)c4ccccc4F)CC3)cc21,51,14
Cc1cc(C)c(NC(=O)c2cn3c4c(c(N5CCN(C)CC5)c(F)cc4c2=O)OCC3C)c(C)c1 (configuration not stated),71,-2
Cc1ccc(CNC(=O)CCCCCn2c(=O)c3sccc3n(CC(=O)N(C)c3ccccc3)c2=O)cc1,94,nt
